Source: PubChem
HP1b binding inh = HTS for Inhibitors of HP1-beta Chromodomain Interactions with Methylated Histone Tails; Potency, µM (highest dose often 114 µM), for inactives: at the top dose activity change, negative = inhibition, hits mostly inhibitors; hit rate 0.56% among 390,000; Chromobox protein homolog 1 (Homo sapiens), P83916; AlphaScreen HP1-beta / biotin-H3K9me3 peptide binding; note: nearly all actives have a fitted effect of over 70% in size
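HP1-beta protein (50 nM final) preincubated 30 min at room temperature with biotinylated H3(1-18)K9me3 peptide (50 nM) in PBS pH 7.4, 0.01% Tween-20, then compound added for 30 min. AlphaScreen streptavidin donor/nickel chelate acceptor beads (10 ug/mL final), 30 min dark, luminescence read.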
Sfp inh = qHTS Assay for Inhibitors of Bacillus subtilis Sfp phosphopantetheinyl transferase (PPTase); Biochemical Sfp PPTase activity, qHTS; Potency, µM, without a hit: largest response in the series, negative = inhibition, actives largely listed as inhibitors; 4'-phosphopantetheinyl transferase ffp (Bacillus subtilis), Q9F4F7; hit rate 3.5% among 310,000;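 note: the enzyme is Sfp with the accession as filed and its product quenches rhodamine fluorescence; 0% = enzyme reaction without inhibitor and -100% = no enzyme wells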
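Fluorescence-quenching assay: 15 nM Sfp-PPTase preincubated 15 min at room temperature with compound, then 5 uM rhodamine-CoA and 12.5 uM BHQ-2-labelled YbbR peptide added. Fluorescence (ex 525/em 598 nm) read at start and after 30 min; difference gives rate.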
L3MBTL1 block = qHTS Assay for the Inhibitors of L3MBTL1; hit rate 0.66% among 230,000; Potency, µM (titrated, usually from 57.1 µM), inactives show at the top dose activity, negative = inhibition, actives largely listed as inhibitors; Lethal(3)malignant brain tumor-like protein 1 (Homo sapiens), Q9Y468; AlphaScreen L3MBTL1–H3K9me1 peptide binding; note: % is set by controls: 0 for no effect and ±100 for the full control effect; nearly all actives have a fitted effect of over 60% in size
Target sequence (Q9Y468 whole entry, looked up): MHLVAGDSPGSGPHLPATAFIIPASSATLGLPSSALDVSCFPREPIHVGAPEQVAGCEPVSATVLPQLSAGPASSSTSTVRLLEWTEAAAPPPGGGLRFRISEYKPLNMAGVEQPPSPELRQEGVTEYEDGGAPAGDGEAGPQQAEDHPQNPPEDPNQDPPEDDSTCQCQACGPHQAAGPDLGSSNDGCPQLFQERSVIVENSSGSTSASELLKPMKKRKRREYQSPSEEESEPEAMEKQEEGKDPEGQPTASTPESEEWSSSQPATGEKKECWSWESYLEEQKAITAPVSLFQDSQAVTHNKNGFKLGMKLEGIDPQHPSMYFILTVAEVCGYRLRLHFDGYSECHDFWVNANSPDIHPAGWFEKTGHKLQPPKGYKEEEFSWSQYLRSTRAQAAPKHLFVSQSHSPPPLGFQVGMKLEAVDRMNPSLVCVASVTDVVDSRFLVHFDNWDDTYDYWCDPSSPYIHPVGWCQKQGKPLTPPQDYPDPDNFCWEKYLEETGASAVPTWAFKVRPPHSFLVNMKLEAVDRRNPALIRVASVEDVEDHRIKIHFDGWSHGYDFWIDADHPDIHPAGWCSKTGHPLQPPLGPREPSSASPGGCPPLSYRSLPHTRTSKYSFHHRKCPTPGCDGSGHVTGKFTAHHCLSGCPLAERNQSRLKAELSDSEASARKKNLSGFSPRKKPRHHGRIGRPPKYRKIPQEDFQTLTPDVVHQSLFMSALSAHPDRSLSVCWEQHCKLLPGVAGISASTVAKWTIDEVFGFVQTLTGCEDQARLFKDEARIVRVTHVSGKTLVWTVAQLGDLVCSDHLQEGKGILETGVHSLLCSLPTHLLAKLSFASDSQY
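AlphaScreen assay: L3MBTL1 (50 nM final) was preincubated 30 min at room temperature with biotinylated H3(1-15)K9me1 peptide (75 nM final), then 30 min with library compounds; streptavidin donor and nickel chelate acceptor beads (10 ug/mL final) added, 30 min dark.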
JMJD2A Tudor inh = qHTS Assay for Inhibitors of JMJD2A-Tudor Domain; hit rate 4.4% among 390,000; AID 504339, 2011; Potency, µM (doses to about 114 µM), inactives show at the highest dose activity change, negative = inhibition, hits mostly inhibitors; AlphaScreen JMJD2A-Tudor / H3K4me3 peptide binding; note: % is set by controls: 0 for no effect and ±100 for the full control effect; nearly all actives have a fitted effect of over 50% in size
BAZ2B inh = qHTS Assay for Inhibitors of BAZ2B; Bromodomain adjacent to zinc finger domain protein 2B (Homo sapiens), Q9UIF8; AlphaScreen BAZ2B-H3K14Ac peptide displacement; Potency, µM (doses to about 114 µM), for inactives: at the top dose activity change, negative = inhibition, hits mostly inhibitors; hit rate 4.4% among 360,000; note: % is set by controls: 0 for no effect and ±100 for the full control effect; nearly all actives have a fitted effect of over 60% in size
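Multi-concentration screen (max 110 uM) measuring displacement of acetylated histone H3 peptide from BAZ2B by AlphaScreen, using 50 nM protein, 50 nM peptide and 10 ug/mL streptavidin donor plus Ni-chelate acceptor beads.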
G9a block = qHTS Assay for Inhibitors of Histone Lysine Methyltransferase G9a; Histone-lysine N-methyltransferase EHMT2 (Homo sapiens), Q96KQ7; G9a H3K9 monomethylation, AlphaScreen, 2 h; Potency, µM (series often up to 102 µM), for the others: top-dose activity, negative = inhibition, hits mostly inhibitors; hit rate 8.8% among 350,000; note: % is set by controls: 0 for no effect and ±100 for the full control effect; nearly all actives have a fitted effect of over 75% in size
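Compounds were preincubated with 20 nM G9a for 15 min, after which biotinylated H3K9 peptide (500 nM) and SAM (20 uM) started a 2 h room-temperature reaction. Monomethylated product was quantified by antibody-based AlphaScreen chemiluminescence.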
An asterisk follows results filed as active; [ ] = remark or other dose. In the library only some 12% were active in any assay of this set; here they are far more common. Calls come from the whole dose curve; as a rule, active = well fitted curve in the direction sought with a large enough effect; inconclusive = small, poorly fitted or top-dose-only effect, or another doubt; inactive = no such curve, though single readings can be large; an effect the other way counts as inactive or inconclusive. Potency is the fitted concentration of half-maximal effect.

For CCn1c2cc(C)sc2c2cnn(Cc3ccccc3F)c(=O)c21 the results were JMJD2A Tudor inh 14%.
For CCn1cc(C(=O)OCC(=O)c2cc(C)n(-c3ccccc3)c2C)c(=O)c2ccc(C)nc21 the results were HP1b binding inh -17%, Sfp inh inconclusive, L3MBTL1 block -1%, JMJD2A Tudor inh -17%, BAZ2B inh inconclusive and G9a block 21%[59 µM].
Screening Cc1ccc(N2C(=O)[C@@H]3[C@H](C2=O)[C@H]2C=CC=NN2[C@@H]3C(=O)Nc2ccccc2)cc1 returned HP1b binding inh -17%, Sfp inh -14%, L3MBTL1 block -8%, JMJD2A Tudor inh -11%[57.1 µM], BAZ2B inh -29% and G9a block 7.1µM*.
`Cc1ccc(S(=O)(=O)ON2C(=O)c3cccc4cccc(c34)C2=O)cc1` gave HP1b binding inh 54%, Sfp inh -6%, L3MBTL1 block 0%, JMJD2A Tudor inh -24%, BAZ2B inh -2% and G9a block 28%[59 µM].
Screening CC(C)CC1=NN(C(=O)c2cccnc2)C(O)(C(F)(F)F)C1 (stereo not drawn) returned HP1b binding inh 42%, Sfp inh 5%, L3MBTL1 block 4%, JMJD2A Tudor inh -3%, BAZ2B inh 9% and G9a block 65%[59 µM].
Screening FC(F)(F)c1ccccc1NC(=S)N1CCCCCC1 returned HP1b binding inh 51%, Sfp inh 4%, JMJD2A Tudor inh -11% and BAZ2B inh -1%.
For Clc1cccc(-c2csc(Nc3cccnc3)n2)c1 the results were HP1b binding inh 13%, Sfp inh 56µM*, L3MBTL1 block 5%, JMJD2A Tudor inh -7%, BAZ2B inh -3% and G9a block 45µM*.
For Cc1ccc(NC2c3ncccc3C(=O)N2c2ccccc2C)cc1C (stereo not drawn) the results were HP1b binding inh -25%, Sfp inh 45µM*, L3MBTL1 block inconclusive, JMJD2A Tudor inh 11µM*, BAZ2B inh 20µM* and G9a block inconclusive.
COc1ccc(-n2c(=O)c(-c3ccc(Cl)cc3)nc3cnc(N4CCNCC4)nc32)cc1 was read as Sfp inh -22% and G9a block 4%[0.501 µM].
For O=S(=O)(O)c1cc(Cl)cc(N=Nc2ccc(O)cc2O)c1O the results were HP1b binding inh inconclusive and JMJD2A Tudor inh 20µM*.
C[C@@H]1C(=O)OC2C[C@@]34[C@H]5C[C@@H](C(C)(C)C)[C@@]36C(O)C(=O)O[C@H]6O[C@@]4(C(=O)O5)[C@]21O (stereo partly drawn) was read as Sfp inh 23% and G9a block 29%[59 µM].
For COc1ccccc1C(=O)NCc1ccccc1 the results were HP1b binding inh 39%, Sfp inh -10%, L3MBTL1 block 3%, JMJD2A Tudor inh -15%, BAZ2B inh 7% and G9a block 6%[59 µM].
`O=C(CN(C(=O)c1csnn1)c1cccc2c1CCCC2)NCc1ccccc1` gave HP1b binding inh 9%, Sfp inh 5%, JMJD2A Tudor inh -15%, BAZ2B inh 2% and G9a block 27%.
`Cc1cccc(NC(=S)N2CCOCC2)c1C` gave HP1b binding inh 8%, Sfp inh 71µM*, L3MBTL1 block 1%, JMJD2A Tudor inh -12%, BAZ2B inh 2% and G9a block 9%[59 µM].
For CN(Cc1ccccc1)C(=O)c1ccc2c(c1)N(Cc1ccccc1Cl)C(=O)c1ccccc1S2 the results were HP1b binding inh 18%, JMJD2A Tudor inh -18%, BAZ2B inh -1% and G9a block inconclusive.
Screening O=C(c1ccccc1)c1cccc(NC(=O)c2ccc(Br)o2)c1 returned HP1b binding inh 5%, Sfp inh 16%, JMJD2A Tudor inh -19%, BAZ2B inh -39% and G9a block 45µM*.
O=C(CCCCCCCC(=O)NNC(=O)Nc1ccccc1)NNC(=O)Nc1ccccc1 was read as HP1b binding inh 4%, Sfp inh 7%, L3MBTL1 block -10%, JMJD2A Tudor inh 79µM*, BAZ2B inh 79µM* and G9a block -48%[59 µM].
Screening COc1ccc(-c2nc(CS(=O)CC(=O)N3CCCC3)c(C)o2)cc1 (stereo not drawn) returned HP1b binding inh 51%, Sfp inh -23%, L3MBTL1 block -1%, JMJD2A Tudor inh -3%, BAZ2B inh 8% and G9a block inconclusive.
Cc1ccc(-c2nn(-c3ccccc3)c3[nH]c(=O)c(CNCCN(C)C)cc23)cc1 was read as Sfp inh inconclusive, BAZ2B inh -7% and G9a block 8%[12.7 µM].
COc1ccc(-c2csc(Nc3cccc(C)n3)n2)cc1C was read as HP1b binding inh -28%, Sfp inh -16%, JMJD2A Tudor inh -24%, BAZ2B inh -34% and G9a block 50µM*.
`O=C(Nc1nnc2n1CCS2)c1cc(C(F)(F)F)cc(C(F)(F)F)c1` gave HP1b binding inh 31%[57 µM], JMJD2A Tudor inh -14%, BAZ2B inh 9% and G9a block 50%[59 µM].
CCC1(CC)NC(=O)N(CC(=O)NC(=O)NCc2ccccc2)C1=O was read as HP1b binding inh inconclusive, Sfp inh 3%, JMJD2A Tudor inh -10%, BAZ2B inh 5% and G9a block 32µM*.
Screening Cn1ncc(C(N)=O)c1NC(=S)NC(=O)c1ccc(Br)o1 returned HP1b binding inh -8%, Sfp inh -87%, JMJD2A Tudor inh -12%, BAZ2B inh -28% and G9a block 18µM*.
For Cc1ccccc1CN(c1ccc(C(=O)NCc2ccccn2)cc1)S(C)(=O)=O the results were HP1b binding inh 50%, Sfp inh 13%, L3MBTL1 block 1%, JMJD2A Tudor inh -21%, BAZ2B inh -10% and G9a block -32%.
For COc1ccc(Cl)cc1C(Nc1cccnc1)c1ccc2cccnc2c1O (stereo not drawn) the results were HP1b binding inh inconclusive, Sfp inh -15%, L3MBTL1 block -15%, JMJD2A Tudor inh 35µM*, BAZ2B inh 35µM* and G9a block 4µM*.
`Cc1cc(C)cc(NC(=O)N2CCC(C(N)=O)(N3CCCCC3)CC2)c1` gave HP1b binding inh 29%, JMJD2A Tudor inh -9%, BAZ2B inh -18% and G9a block 2%[59 µM].
For N#Cc1nc(Nc2cccc(C(F)(F)F)c2)nc(NC2CCCC2)n1 the results were JMJD2A Tudor inh -24%.
Screening CCOc1ccc(Nc2nc(Cc3nnc(SCC(=O)O)o3)cs2)cc1 returned HP1b binding inh 2%, Sfp inh 45µM*, L3MBTL1 block inconclusive, JMJD2A Tudor inh 89µM*, BAZ2B inh inconclusive and G9a block 50µM*.
